# Shown are actives, neighbours in structure and some others; about 2.2% of the full set was active somewhere.
# APP transl inh: APP translation inhibition; SH-SY5Y APP 5'UTR-luciferase reporter, luminescence; inhibition, % at 2 µM; actives 0.82% (n = 190,000); AID 1285;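 active means inhibition above a set limit, derived from the sample mean plus 3 SD, cut at about 45% in these data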
# Ba/F3 V617F tox: lowers viability of Ba/F3 cells expressing EpoR and JAK2V617F; actives 1.1% (n = 220,000); AID 1446; ATP luminescence; inhibition, % at 5.6 µM;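 active means inhibition above the campaign mean plus 3 SD over all tested compounds, cut at about 24% in these data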;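 further: cytokine-independent growth of Ba/F3 cells driven by EpoR plus mutant JAK2; 0% = DMSO-treated cells and 100% = JAK inhibitor I control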
# aSyn UTR inh: MLPCN primary screen, SNCA 5' untranslated region | alpha-synuclein 5'UTR reporter, inhibitor activity | inhibition, % (tested at 7.5 µM) | actives 0.82% (n = 300,000) | AID 1813; in the data active means inhibition above about 60%;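 further: H4 neuroglioblastoma cells stably carrying SNCA 5'UTR luciferase fusion; 0% = DMSO wells and 100% = positive control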
# BaF3 tox: parental Ba/F3 viability inhibition as JAK2V617F counter-screen. CellTiter-Glo ATP luminescence. inhibition, % at 5.6 µM. actives 1.1% (n = 220,000). AID 1486;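 active means inhibition above a per-campaign cutoff, the mean inhibition of all tested compounds plus 3 SD, cut at about 27% in these data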;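 further: 0% = DMSO wells and 100% = JAK Inhibitor I control wells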
# KLF5 inhibitor: suppresses KLF5 promoter-driven expression | DLD-1 KLF5 promoter-luciferase reporter, luminescence | inhibition, % at 5 µM | actives 0.23% (n = 290,000);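 active means inhibition above a per-plate limit of that plate's mean compound inhibition plus 3 SD, cut at about 60% in these data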;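 further: 0% = DMSO wells and 100% = LY294002 at 200 µM; higher means less KLF5 promoter-driven luciferase light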
# IEC-6 tox: kills IEC-6 intestinal cells in KLF5 counter-screen; IEC-6 cytotoxicity, luminescence viability; inhibition, % at 5 µM; actives 0.78% (n = 290,000); in the data active means inhibition above about 22%;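 further: 0% = plate median of test compound wells and 100% = cytotoxic reference compound wells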
# Starred values were filed as active, the others as inactive; ? = inconclusive; nt = no result given.
SMILES,APP transl inh,Ba/F3 V617F tox,aSyn UTR inh,BaF3 tox,KLF5 inhibitor,IEC-6 tox
CCOc1ccc(S(=O)(=O)N(CC)CC(=O)NCc2ccncc2)cc1,nt,nt,11,nt,-27,-5
CCOC(=O)c1c(C)nc2ccc(C)cn12,-4,-2,23,5,-68,-2
Cn1c(=O)c2c(ncn2CC(=O)N2CCc3ccccc3C2)n(C)c1=O,54*,0,-5,2,-20,4
Cc1ccc(C2(C)NC(=O)N(CC(=O)NC(=O)NC(C)(C)C)C2=O)cc1 (centres undefined),nt,nt,-1,nt,-36,-1
Cc1ccc(NC(=O)O/N=C/c2c(C)nn(C(C)(C)C)c2C)cc1Cl,nt,-1,77*,-1,26,7
Cc1cccc(NS(=O)(=O)c2ccc(NC(=O)CN(c3cc([N+](=O)[O-])ccc3C)S(C)(=O)=O)cc2)c1,11,11,101*,12,0,97*
COc1cc(OC)cc(-c2cc3nc(C)c(CCC(=O)O)c(C)n3n2)c1,78*,-2,nt,4,33,-10
Cc1csc(SCC(=O)c2cc(C)n(Cc3cccs3)c2C)n1,-120,-5,73*,2,-33,0
COc1cccc(C(=O)Oc2ccc(/C=N/Nc3ccc(C(=O)O)cc3)cc2OC)c1,nt,nt,-56,nt,-58,2
CCc1n(CC(O)COCc2ccccc2)c2ccccc2[n+]1C (centres undefined),-7,38*,-27,49*,19,-3
CCc1ccc(NC(=O)CCNS(=O)(=O)c2cccc3nsnc23)cc1,-5,5,-12,61*,-14,2
Cc1ccc(CNC(=O)c2ccc(Cn3cc(-c4ccc(C)cc4)nc3-c3ccncc3)cc2)cc1,nt,nt,-177,nt,-86,11
COC(=O)Cc1c(C)c2ccc(OCc3nn[nH]n3)cc2oc1=O,78*,7,8,5,-34,0
CC(=O)Nc1ccc(NC(=O)c2sc3nc4n(c(=O)c3c2C)CCCCC4)cc1,9,0,76*,6,-2,1
COc1cc(/C=C/C(=O)O)cc(S(=O)(=O)NCc2ccco2)c1OC,-14,1,0,90*,-5,0
Cc1c(/C=N/NC(=O)CNc2ccccc2)c2ccccn2c1C(=O)c1ccccc1,-3,0,-1,0,-5,12
ClC1=C(Cl)C(Cl)=C(Cl)C1=C/C=C/c1ccccc1,nt,-3,113*,1,-15,3
Cc1ccccc1N1C(=O)CC2(CCCC2)CC1=O,-2,8,-9,45*,-34,7
COc1ccc(C2=Nn3c(nnc3-c3ccccn3)SC2)cc1OC,-8,5,?,10,-7,1
O=C(N/N=C(\Cc1ncc[nH]1)c1ccccc1)c1ccccc1,1,-2,74*,4,-42,1
COc1cccc(/C=N/NC(=O)N/N=C/c2cccc(OC)c2O)c1O,nt,nt,?,nt,-54,-6
O=C(NCCc1ccccn1)c1cc2ccccc2o1,nt,nt,-102,nt,-72,4
COc1ccc(NC(=O)CCNS(=O)(=O)c2cccc3nsnc23)cc1OC,4,-2,3,5,10,-3
c1ccc(Cc2cc[n+](Cc3ccccn3)cc2)cc1,nt,57*,3,65*,-22,2
COc1cc(CN(C(=S)NCC(=O)NC2CC2)C2CCCC2)cc(OC)c1OC,0,1,7,7,-37,-4
SMILES,APP transl inh,Ba/F3 V617F tox,aSyn UTR inh,BaF3 tox,KLF5 inhibitor,IEC-6 tox
CCCCC(=O)NC(c1ccco1)c1cc(Cl)c2cccnc2c1O (centres undefined),46*,3,41,7,-2,-4
Cc1ccc(C(=O)Nc2cccc(C(F)(F)F)c2)cc1NC(=O)c1nccnc1N,nt,nt,78*,nt,nt,nt
COc1ccc(-n2c(C)cc(C(=O)Cn3nnc4ccccc4c3=O)c2C)cc1,-18,-3,-18,-1,-19,-1
O=C(COc1coc(CN2CCN(c3ccccc3)CC2)cc1=O)NC1CCCCC1,nt,nt,11,nt,nt,nt
COc1ccc(-c2coc3cc4oc(=O)cc(C)c4cc23)cc1F,-7,-2,22,1,-29,7
Cc1ccc(C(C)C)c(OCc2nn(CC(=O)c3ccc(OC(F)F)cc3)c3[n+]2CCCCC3)c1,9,49*,46,30*,4,-1
CCCCCCCSc1nnc(N)s1,nt,1,-2,0,-11,5
c1ccc(-c2ccccc2OCCOCCN2CCc3ccccc3C2)cc1,-12,-3,-34,47*,3,7
CSc1ccc(/C=C(\NC(=O)c2ccc(C)cc2)C(=O)NN)cc1,nt,13,7,57*,-16,-4
CC(=O)OCCCNc1cc(Sc2ccc(Cl)cc2)c2nonc2c1[N+](=O)[O-],51*,-2,8,2,9,-15
Cc1nnc(NC(=O)C23CC4CC(CC(C4)C2)C3)s1,nt,nt,-33,nt,-17,-28
CCOC(=O)CCN1C(=O)c2ccccc2Sc2ncccc21,nt,nt,-10,nt,9,-5
CC(C)n1c(/C=C/[C@@H](O)C[C@@H](O)CC(=O)O)c(-c2ccc(F)cc2)c2ccccc21,nt,nt,64*,nt,-40,8
OCCN1CCN(CC(O)COc2ccc(C34CC5CC(CC(C5)C3)C4)cc2)CC1 (centres undefined),4,9,85*,9,17,15
CCc1ccc(-c2nc(CSCC(=O)NCc3ccco3)c(C)o2)cc1,47*,2,77*,5,42,0
C=CCNc1nc2c(c(=O)n(C)c(=O)n2C)n1CC,-5,-4,13,5,5,-3
CCCC(=NCCc1c(C)[nH]c2ccccc12)C1=C(O)CC(c2ccccc2)CC1=O (centres undefined),84*,0,86*,6,-10,-10
O=C(Nn1c(SCc2cccc([N+](=O)[O-])c2)nc2ccccc2c1=O)c1ccccc1,-119,-2,-145,2,-13,0
CSc1cccc(-n2cc(-c3ccc4c(c3)OCO4)[nH]c2=O)c1,-59,2,-58,29*,-42,10
COc1ccccc1-c1nnc(NC(=O)c2ccc(S(=O)(=O)N(C)C)cc2)o1,-2,1,45,0,-36,4
COc1ccc(C2CC(C)(c3ccc(OC)cc3OC)Nc3ccccc3N2)c(OC)c1 (centres undefined),-33,62*,-10,72*,-34,12
CCNC(=O)C1CCCN1C(=O)C(CCCN=C(N)N)NC(=O)C(CC(C)C)NC(=O)C(Cc1cn(Cc2ccccc2)cn1)NC(=O)C(Cc1ccc(O)cc1)NC(=O)C(CO)NC(=O)C(Cc1c[nH]c2ccccc12)NC(=O)C(Cc1cnc[nH]1)NC(=O)C1CCC(=O)N1 (centres undefined),nt,nt,9,nt,-43,-5
Cc1ccc(C(=O)O/N=C(\N)c2ccccc2)c(Cl)c1,nt,-3,85*,0,-92,-7
Cc1ccc(O)c(CNc2ccc(S(=O)(=O)Nc3nccs3)cc2)c1,nt,-2,0,-3,-6,1
CCOCCCNC(=O)N1CCOCC1,-12,1,-19,8,-7,-3
COc1ccc(C(=O)C[n+]2ccc(N(C)C)cc2)cc1,nt,67*,-15,59*,-20,-8
N#Cc1c(Cl)nsc1NC(=O)c1ccccc1,2,29*,-66,40*,7,13
O=C1C=C(c2cccs2)C[C@H](c2ccccc2)[C@H]1n1nnc([N+](=O)[O-])n1,16,18,71*,11,5,8
Cc1ccc(C)c(Cn2c(O)c(N=NC(=S)Nc3ccccc3F)c3ccccc32)c1,14,2,72*,0,8,-3
